These results are taken from PubChem BioAssay (EPA / NIEHS).

Where “and” joins values, the source holds several entries; their conditions need not be identical. Identical values can stand only once. Calls of active or inactive are those of the source. Rule for the calls: active = hit-call score of the fitted dose curve at least 0.9, where 1 is the maximum; inactive = score below 0.9.

The assay in a line: BSK_hDFCGF_Proliferation: Cell Proliferation Assessment in the BioMAP Diversity Plus: hDFCGF Assay (AID 2283059).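 Note: curves fitted for both rise and fall of signal versus DMSO baseline.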 The note with it: primary human foreskin fibroblasts. Here is the method: BSK_hDFCGF is a cell-based, multiplexed-readout assay that uses foreskin fibroblast, a human skin primary cell, with measurements taken at 24 hours after chemical dosing in a 96-well plate.BSK_hDFCGF_Proliferation is an assay component measured in the BSK_hDFCGF assay. It measures […] related to cell proliferation using Sulforhodamine staining technology.Data from the assay component BSK_hDFCGF_Proliferation was analyzed into 1 assay endpoint. This assay endpoint, BSK_hDFCGF_Proliferation, was analyzed with bidirectional fitting relative to DMSO as the negative control and baseline of activity. Using a type of viability reporter, measures of total protein for gain or loss-of-signal activity can be used to understand the viability at the cellular-level. Furthermore, this assay endpoint can be referred to as a secondary readout, because this assay has produced multiple assay endpoints where this one serves a viability function. To generalize the intended target to other relatable targets, this assay endpoint is annotated to the cell cycle intended target family, where the subfamily is proliferation.
The levels of cell surface (or secreted, indicated by the prefix "s") biomarker endpoints were measured by ELISA. Overt cytotoxicity to cells in confluent adherent cultures (all systems other than the BT system) was assessed by measuring total protein levels using sulforhodamine B (SRB) staining in parallel cultures at the time of biomarker measurements, indicated as SRB endpoints. For proliferation assays for adherent cell types, individual cell types are cultured at sub-confluence and relative cell numbers quantified by SRB staining at time points optimized for each system (48 h: 3C and CASM3C systems; 72 h: BT and HDF3CGF systems; 96 h: SAg system). SRB was performed by staining cells with 0.1% SRB after fixation with 10% TCA and reading wells at 560 nm.Viability and proliferation of PBMC (T cells) was quantified by Alamar Blue reduction for the SAg and BT systems. For PBMC viability (referred to as PBMC Cytotoxicity within the assay endpoint names), cells were plated (75,000/well in a 96-well plate) and then chemical samples added for 1 h before addition of activators, SEB and TSST-1 (20 ng/mL final concentration each). Cells were incubated for 90 h. Then, Alamar Blue (20 uL/well) (Invitrogen, Cat DAL1100) was added for 6 h, and the plates were read with a fluorescence microplate reader at 546/580 nm (excitation/emission). For PBMC proliferation, cells were plated and activated as above but incubated for only 16 h prior to addition of Alamar Blue. Plates were read after 6 h.
Take `CC1=CC(C)C(C=O)C(C)C1` (stereo not given) (tested in a mixture with another compound): the outcome was inactive.

For the molecule `CCC(=O)OCC=Cc1ccccc1`, the outcome was inactive. Same read-out and setting: with `OCCN1CCOCC1` the entry was “inactive”. Same read-out and setting: with `COc1ccccc1NC(=O)CC(C)=O` the entry was “inactive”. Turning to `O=S1(=O)CC(Cl)(Cl)C(Cl)(Cl)C1`, the concentration at half-maximal activity (AC50) is 0.016 µM (active). For the molecule `C#C[C@]1(O)CC[C@H]2[C@@H]3CCc4cc(O)ccc4[C@H]3CC[C@@]21C`, the AC50 was 7.35 µM (active).

For the molecule `CCCCOCCOCCO`, the outcome was inactive.

Take `OCC(F)(OC(F)(F)C(F)(OC(F)(F)C(F)(F)C(F)(F)F)C(F)(F)F)C(F)(F)F` (stereo not given): the AC50 was 4.48 µM (active) and 4.13 µM (active). With `CC(=O)c1ccc(C)cc1`, the result was inactive.

`CCCCCCCC1CCCC1=O` (stereo not given): the AC50 was 33.3 µM (active).

Consider `c1ccc(OCCOc2ccccc2)cc1`, for which the outcome was inactive. On the same count and under the same terms, for `CC1(C)[C@H](C=C(Cl)Cl)[C@H]1C(=O)OCc1cccc(Oc2ccccc2)c1` the value was “inactive”. Regarding `CCCCN(CCO)CCO`, the result was inactive. `O=C(O)C(F)(F)C(F)(F)C(F)(F)C(F)(F)C(F)(F)C(F)(F)C(F)(F)C(F)F`: the result was inactive. As for `CC(=O)OCC=C(C)CCC=C(C)CCC=C(C)C`, the AC50 is 17.4 µM (active). Regarding `CC(=O)CCC=C(C)CCC=C(C)C`, the AC50 is 31.3 µM (active). As to `CCn1cc(C(=O)O)c(=O)c2ccc(C)nc21`, the outcome was inactive. As to `c1ccc2c(c1)-c1ccc3ccc4cccc5cc-2c1c3c45`, the outcome was inactive. Turning to `CC(C)(C)c1cccc(O)c1`, the outcome was inactive. As to `COC(=O)c1ccc(C(=O)OC)cc1`, the result was inactive. Take `C=C(C)C(N)=O`: the outcome was inactive. With `O=C(c1ccc(OCCN2CCCCC2)cc1)c1c(-c2ccc(O)cc2)sc2cc(O)ccc12`, the AC50 was 7.34 µM (active). Turning to `CC(C)CCCC(C)(C)O`, the result was inactive.

Turning to `C=C(C)C(=O)OCCC(F)(F)C(F)(F)C(F)(F)C(F)(F)C(F)(F)C(F)(F)C(F)(F)C(F)(F)F`, the outcome was inactive. On to `C=C(F)C(=O)OC(C(F)(F)F)C(F)(F)F`, for which the result was inactive. For the molecule `O=C(O)C(F)(F)OC(F)(F)C(F)(F)OC(F)(F)C(F)(F)C(F)(F)C(F)(F)F`, the outcome was inactive. `CC=CC(=O)C1=C(C)C=CCC1(C)C`: the outcome was inactive. Consider `CC(C)(CO)CO`, for which the outcome was inactive.

Turning to `NC(=O)c1c(Cl)cccc1Cl`, the outcome was inactive. With `CCCCCCCCCC(=O)OCC`, the AC50 is 13.7 µM (active). Take `CCOC(=O)C=Cc1ccccc1`: the result was inactive.

For `CCOC(=O)CCCCCCCCC(=O)OCC`, the result was inactive. For the molecule `CC(=O)OC(C)(C)C1CC=C(C)CC1` (stereo not given), the AC50 was 18.5 µM (active). In the case of `CCCCCCCCCCCCS`, the half-maximal activity concentration (AC50) is 3.2 µM (active). The same measure, in the same setting: with `c1ccc(Sc2ccccc2)cc1` the figure was 29.6 µM (active); with `CC/C(=C(\c1ccccc1)c1ccc(OCCN(C)C)cc1)c1ccccc1`, 5.05 µM (active) and 314 nM (active).

In the case of `Nc1ccc(N)c([N+](=O)[O-])c1`, the AC50 was 13.4 µM (active). For `C=C1CC/C=C(\C)CC[C@@H]2[C@@H]1CC2(C)C`, the AC50 was 6.82 µM (active).

`C=CC(=O)OCC(CO)(COC(=O)C=C)COC(=O)C=C`: the AC50 was 0.016 µM (active). Regarding `O=C1OC2(c3ccc(O)cc3Oc3cc(O)ccc32)c2ccccc21`, the AC50 is 20 µM (active).

By AC50 is commonly meant the concentration giving half of the maximal activity seen.
